Screening data (PubChem)
Only some compounds are listed: those with a hit (about 21% of all), similar ones and a draw of the others.
Shiga toxin inh – Shiga toxin inhibition. Vero cells, Shiga toxin protein synthesis inhibition reporter. inhibition, % at 38.7 µM. 290,000 compounds, 9.2% hits. AID 2315; in the data active means inhibition mostly above about 28%, no sharp cut-off; inactive means mostly below about 43%; further: 0% is about no effect
NS1 function inh – inhibitors of influenza NS1 protein function; AID 2326; Potency, µM (series often up to 46.1 µM), inactives show top-dose activity, positive = more growth; 270,000 compounds, 0.4% hits; calls by dose curve; further: potency means the concentration at half of the fitted maximal effect; actives are rising curves; nearly all actives have a fitted effect of over 50% in size
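Read-out: OD600 growth recovery of NS1-expressing budding yeast. Cells grown overnight at 30C in -URA glucose medium, washed, resuspended and diluted 1:100 in 2% galactose assay medium, pH 6.0. Same strain lacking NS1 served as positive control.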
Pf growth 96h – P. falciparum growth inhibition at 96 hour, primary screen for plastid delayed-death inhibitors; P. falciparum luciferase reporter growth, 96 h; Potency, µM (titrated, usually from 28.7 µM), for inactives: top-dose activity change, negative = inhibition, usual class: inhibitors; 320,000 compounds, 6.9% hits; AID 504834; further: potency means the concentration at half of the fitted maximal effect; on the % scale 0 is the no-effect control and ±100 the full control effect
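P. falciparum expressing integrated firefly luciferase, in erythrocytes at 2% hematocrit, 0.05% parasitemia, incubated with compounds 96 h at 37 C, 5% CO2. Growth inhibition read as loss of luminescence; two-generation exposure targets delayed-death apicoplast inhibitors.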
Sm TGR inh – S. mansoni TGR enzyme inhibition. purified TGR, DTNB reduction, TNB absorbance 405 nm. Potency, µM (series often up to 114 µM), without a hit: at the highest dose activity change, negative = inhibition, hits mostly inhibitors. 360,000 compounds, 3% hits; further: potency means the concentration at half of the fitted maximal effect; on the % scale 0 is the no-effect control and ±100 the full control effect; nearly all actives have a fitted effect of over 60% in size
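TGR 20 nM + NADPH 100 uM (dispensed conc.), cpd preinc 15 min RT; start with NADPH (500 uM addition) then DTNB (15 mM addition). Kinetic TNB absorbance, 405 nm filter. Four-parameter Hill fit across titration.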
Cycloheximide cs – counter-screen hit for Shiga toxin inhibitors, cycloheximide; max response, %; 300,000 compounds, 12% hits; AID 2314; cell reporter, cycloheximide protein synthesis inhibition counterscreen; in the data active means max response mostly above about 13%, no sharp cut-off; inactive means mostly below about 14%; further: read at 38.3 µM for the half of the compounds with a filed dose; 0% is about no effect
Pf growth 48h – P. falciparum growth inhibition at 48 hours (one generation); P. falciparum luciferase growth in erythrocytes, 48 h; Potency, µM (top dose mostly 28.7 µM), for the others: top-dose activity change, negative = inhibition, most hits filed as inhibitors; 310,000 compounds, 5.9% hits; further: potency means the concentration at half of the fitted maximal effect; on the % scale 0 is the no-effect control and ±100 the full control effect
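A one-generation exposure of luciferase-tagged malaria parasites in RPMI 1640/Albumax erythrocyte culture, 37 C and 5% CO2. Inhibition is inferred from decreased luminescence after adding detection reagent.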
* = called active by the depositor; ? = inconclusive; nt = not tested or not shown; [ ] = another dose, or the depositor's remark. Unless noted, the call rests on the fitted dose curve; in most records, active means well fitted curve in the direction sought with a large enough effect; inconclusive means small, poorly fitted or top-dose-only effect, or another doubt; inactive means no such curve, though single readings can be large; an effect the other way counts as inactive or inconclusive.

SMILES	Shiga toxin inh	NS1 function inh	Pf growth 96h	Sm TGR inh	Cycloheximide cs	Pf growth 48h
COc1ccc2[nH]cc(C(=O)CCl)c2c1	-7	-55%	-5%	2.8µM*	-7	7%
O=C1CCC/C(=N/NC(=O)c2sc3ccccc3c2Cl)C1	22	6%	0%	2%	18*	32%
N=C(N)SCc1cc(Cl)cc(Cl)c1O	nt	-6%	nt	nt	nt	nt
CCC(=O)NC(c1ccco1)c1cc(Br)c2cccnc2c1O (centres undefined)	nt	nt	?	35µM*	nt	?
CCn1cnc2c1c(=O)n(CC(=O)N1CCc3ccccc31)c(=O)n2Cc1ccccc1	-2	-11%	?	-24%[11.4 µM]	-3	nt
CN1CCC(OC(=O)c2ccccc2)CC1	-3	9%	-19%	5%	2	-2%
CCC1(C)Cc2c(sc3nc(SC)n(-c4ccc(C)cc4)c(=O)c23)CO1 (centres undefined)	nt	nt	nt	-6%	nt	nt
Cc1c(Cl)cccc1NC(=O)CCCn1nc(C)c2sc3ccccc3c2c1=O	nt	nt	nt	7%	nt	nt
CSc1nnc(C(C)(C)C)c(=O)n1/N=C/c1ccc(Cl)cc1	-1	6%	?	13%	-3	?
CC1CCCCN1C(=S)Nc1ccc(OC(F)F)cc1 (centres undefined)	13	-15%	7%	9%	7	-11%
COc1ccc(C2CC(c3ccc(OC)cc3O)=NN2C(=O)c2ccccc2)cc1 (centres undefined)	-6	2%	?	13%	4	-14%[0.00184 µM]
Fc1ccc(CNc2cc(-c3ccccc3)nc3nncn23)cc1	nt	nt	nt	-3%	nt	nt
C/C(CC(=O)Nc1ccc2c(c1)OCCO2)=N\NC(=O)Cc1ccc(Cl)cc1	129*	-2%	?	1%	-2	7%
CCC(C)(C)C1CCC2(CC1)NC(=S)N(c1ccccc1)N2 (centres undefined)	98*	-3%	-16%	-6%	35*	-12%
Cc1sc2ncnc(SC(C)C(=O)N3c4ccccc4Sc4ccccc43)c2c1C (centres undefined)	13	-3%	7.4µM*	0%	-2	1.7µM*
COc1ccc(COC(=O)c2c(C)nn(-c3ccccc3)c2Cl)cc1	39*	-6%	1%	6%	22*	0%
COc1cc(C(=O)O/N=C(\N)c2cccc([N+](=O)[O-])c2)cc(OC)c1OC	8	1%	0%	7%	6	-18%
Cc1ccc2[nH]c(O)c(N=Nc3ccccc3C)c2c1	28	9%	23%	22µM*	-2	-1%
Cc1ccc(/C=N/NC(=O)Cc2c(F)cccc2Cl)s1	79*	-8%	294%	-2%	54*	-15%
Cc1cccc(NC(=O)COc2ccccc2C(=O)NC(C)c2ccccc2)c1 (centres undefined)	-20	9%	9.3µM*	?	6	10%
NC(N)=NCCC[C@@H](N)C(=O)NCC(=O)N[C@@H](CC(=O)O)C(=O)N[C@@H](Cc1c[nH]c2ccccc12)C(=O)O	-14	nt	nt	nt	-7	nt
CC(C)(C)CC(=O)Nc1cc2c3c(c1)CC(=O)N3CCC2	-13	14%	29%	-1%	-3	18%
CCOc1cc(/C=C2/C(=O)NC(=O)N(c3ccc(CC)cc3)C2=O)ccc1OC(=O)c1cccs1	-4	?	7%	35µM*	-6	17%
CN(C)CCCN(C(=O)c1ccc(S(=O)(=O)N2CCc3ccccc32)cc1)c1nc2c(Cl)cccc2s1	11	-7%	?	7%	-3	?
COc1ccc(CNC(=O)c2ccc(-c3nc(CSc4ccccc4)c(C)o3)cc2)cc1OC	nt	nt	nt	-32%	nt	nt
COc1ccc(OCC(=O)N/N=C(\C)c2cc3ccccc3o2)cc1	57*	3%	-7%	-9%	26*	33%
Cc1ccc(CCNC(=O)c2cc(-c3ccccc3)n[nH]2)cc1	nt	nt	nt	1%	nt	nt
C/C(Cn1cnc([N+](=O)[O-])n1)=N\NC(=O)c1cccc(F)c1	96*	0%	7%	-29%	25*	136%
CCOC(=O)C1=C(C)NC(=O)NC1c1ccc(-c2ccc(F)cc2)o1 (centres undefined)	-17	nt	-10%	25µM*	-2	-42%
CCOc1cc(C(=O)Oc2cc(C)[nH]c(=O)c2[N+](=O)[O-])cc(OCC)c1OCC	23	-1%	?	-2%	-2	-19%
